Screening data: PubChem, The Scripps Research Institute Molecular Screening Center
Rows were chosen to be rich in hits. Some 2.3% of all compounds tested hit in one or more screens of this group.
M1 PAM – positive allosteric modulators of human M1 muscarinic receptor. P11229. CHO-K1 hM1, Fluo-8 calcium fluorescence, ACh EC20; 0% = ACh EC20, 100% = maximal ACh. activation, % at 3 µM. 360,000 tested, 0.088% active. AID 588819; in the data active = activation above about 19%, passing the limit was not always enough
Target sequence (P11229 whole entry, looked up): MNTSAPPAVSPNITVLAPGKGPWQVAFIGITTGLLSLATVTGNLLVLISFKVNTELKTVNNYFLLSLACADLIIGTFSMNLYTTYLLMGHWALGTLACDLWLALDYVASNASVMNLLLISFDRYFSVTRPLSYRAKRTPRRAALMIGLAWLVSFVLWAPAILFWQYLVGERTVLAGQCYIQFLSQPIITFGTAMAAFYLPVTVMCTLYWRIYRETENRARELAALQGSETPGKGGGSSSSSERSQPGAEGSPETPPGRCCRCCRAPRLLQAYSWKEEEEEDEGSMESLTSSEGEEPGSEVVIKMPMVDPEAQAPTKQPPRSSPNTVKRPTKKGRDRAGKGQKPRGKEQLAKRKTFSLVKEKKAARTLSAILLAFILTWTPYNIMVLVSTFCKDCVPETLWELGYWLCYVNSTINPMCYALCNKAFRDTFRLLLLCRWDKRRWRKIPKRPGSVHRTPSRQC
CHRM1 agonist – human M1 muscarinic receptor agonism; CHO-K1 hM1, Fluo-8 calcium fluorescence, agonist mode; 0% DMSO, 100% acetylcholine EC100; 360,000 tested, 0.33% active; activation, % at 3 µM; P11229;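 active = activation above the run's mean compound activation plus 3 SD, cut at about 16% in these data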;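 note: peak over basal fluorescence ratio within a 140 s kinetic read after compound addition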
M1 ag parental – counter-screen for M1 agonists: effect in parental CHO-K1 cells | activation, % at 3 µM | 360,000 tested, 0.48% active | Fluo-8 calcium fluorescence; scaled to maximal ATP response, vehicle zero; in the data active = activation above about 15%;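 note: untransfected CHO-K1 host cells lacking M1 receptor as counterscreen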
CHO-K1 Ca antag – nonselective inhibitor or artifact in parental CHO-K1 cells | ATP-induced calcium, Fluo-8 fluorescence | 360,000 tested, 0.6% active | inhibition, % at 3 µM;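 active = inhibition above a per-plate cutoff, the plate's mean sample inhibition plus 3 SD, cut at about 24% in these data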;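 note: 0% = DMSO plus EC80 ATP and 100% = DMSO alone without ATP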
CHRM1 antagonist – blocks human M1 muscarinic receptor; AID 588852; CHO-K1 hM1, Fluo-8 calcium fluorescence, ACh EC80 antagonist; 360,000 tested, 1.3% active; inhibition, % at 3 µM; P11229;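 active = percent inhibition above its own plate's cutoff, namely the mean of that plate's compound wells plus 3 SD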;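 note: peak over basal fluorescence ratio during 140 s after agonist addition; 0% = ACh EC80 plus DMSO and 100% = DMSO alone without agonist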
CHO-K1 Ca PAM – M1 PAM counterscreen hit in parental CHO-K1 cells | ATP EC20, Fluo-8 calcium fluorescence; 0% at ATP EC20, 100% at ATP max | activation, % at 3 µM | 360,000 tested, 0.02% active | AID 602247;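 active = activation above the run cutoff, the mean activation of all test compounds plus 3 SD, cut at about 40% in these data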;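 note: peak over basal fluorescence ratio in a 140 s read after ATP addition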
The depositor's hits bear a star; x = not tested or not shown.

SMILES	M1 PAM	CHRM1 agonist	M1 ag parental	CHO-K1 Ca antag	CHRM1 antagonist	CHO-K1 Ca PAM
CCCC(O)(c1ccc(Cl)cc1)C(CN1CCOCC1)c1ccccc1 (centres undefined)	-21	-8	0	0	61*	0
COc1ccc(C(CNC(=O)Cc2ccc(-c3ccccc3)cc2)N(C)C)cc1 (centres undefined)	-29	-11	3	-7	42*	3
O=C(NCC1CCCO1)c1ccccc1OCc1ccc(Cl)cc1 (centres undefined)	-5	-2	3	-4	8	-2
COCC(=O)Nc1nc(-c2ccc([N+](=O)[O-])cc2)cs1	9	-3	4	-17	-10	16
CC(NC(=O)C1CC1)c1ccc(-c2ccccc2)cc1 (centres undefined)	5	0	5	-7	-6	15
O=C(NCCN1CCN(c2cccc(Cl)c2)CC1)Nc1ccccc1	-7	-3	8	-14	7	7
Nn1c(SCC(=O)N2CCCC2)nnc1-c1cccs1	3	-4	0	27*	-5	-11
Cc1cc(C(=O)Nc2ccncc2)c2ccccc2n1	16	0	1	-10	-24	20
CC1=CC(C)(C)N(C(=O)CNC2CCCCC2)c2cc(C)ccc21	-24	-6	1	-9	99*	10
CC[C@@]1(C(=O)OC)N[C@H](CN(C)C(=O)c2ccc(C(C)(C)C)cc2)[C@@H]2C(=O)N(Cc3ccccc3)C(=O)[C@@H]21	-13	3	3	7	4	-6
NC(=O)c1ccc(NC(=O)c2ccc3c(c2)CCN3S(=O)(=O)c2ccccc2)cc1	11	-5	2	26*	-2	-24
Cc1c(C(=O)NCC2COc3ccccc3O2)oc2ccc(S(=O)(=O)N3CC(C)CC(C)C3)cc12 (centres undefined)	-9	-4	0	4	14	-11
CCN(CC)CCN1C(=O)C2C3c4ccccc4C(c4ccccc43)C2C1=O (centres undefined)	7	-6	1	-15	-28	21
O=C(CC(=O)N/N=C/c1cccs1)NCc1ccccc1	4	-7	16*	7	7	1
O=C(Nc1cccc(Cl)c1)Nc1nc(-c2ccc(Cl)cc2)cs1	-5	3	5	22	30*	4
Cc1ccccc1CCN1CCCC(CN(C)C(=O)C(=O)c2ccco2)C1 (centres undefined)	-13	-7	0	-1	29	-11
CC(C)CN1CCC(=O)N(CCSc2ccccc2)CC1	0	34*	0	10	5	-20
COc1ccc(-c2nc(SC(CC(=O)NCCN3CCOCC3)c3cccs3)n[nH]2)cc1 (centres undefined)	9	-2	-1	-11	-7	6
COc1ccc(CNc2cccc3[nH]c(C(F)(F)F)nc23)cc1	6	-3	0	-10	-9	14
O=c1c2ccccc2c(-c2ccccc2)nn1Cc1c(Cl)cccc1Cl	2	-1	0	-12	-5	19
NC(=O)C1(N2CCCCC2)CCN(C(=S)Nc2cc(F)cc(F)c2)CC1	8	-4	0	-2	-7	16
COc1ccc(C2CC(c3cccs3)=NN2C(=O)CSc2nnnn2C)cc1OC (centres undefined)	-6	-3	15*	6	8	8
O=C(Nc1c(F)cc(F)cc1Br)c1cc(-c2ccccc2)on1	-2	-4	0	0	4	3
Cc1ccccc1NS(=O)(=O)c1ccc(C(=O)N2CCN(c3ccccn3)CC2)cc1	-20	-4	10	-6	30	9
NC(=O)CN1CCOCCOCCN(CC(N)=O)CCOCCOCC1	5	0	2	49*	-22	-2
SMILES	M1 PAM	CHRM1 agonist	M1 ag parental	CHO-K1 Ca antag	CHRM1 antagonist	CHO-K1 Ca PAM
COc1ccc(NC(=O)c2cccc(N3C(=O)C4C5CCC(C5)C4C3=O)c2)cc1 (centres undefined)	-12	1	9	0	23	-9
OCC1(CCCc2ccccc2)CCN(Cc2cnc(N3CCOCC3)s2)CC1	-5	19*	3	-11	6	-4
CCOc1ccc(S(=O)(=O)n2cc(F)c(=O)[nH]c2=O)cc1[N+](=O)[O-]	0	0	0	-13	10	-4
Cc1ccc(/C=N/NC(=O)c2nnn(-c3nonc3N)c2C(C)C)o1	-7	5	2	28*	24	-26
O=C1N/C(=C/c2ccc(N3CCOCC3)o2)C(=O)N1c1cccc(Cl)c1	-9	-3	0	29*	14	-10
COc1ccc(CCNC(=O)c2cc3c(cc2Cl)N2CCCCCC2=NS3(=O)=O)cc1	1	-7	1	-11	-3	-13
O=C(NCc1ccco1)c1ccccc1NS(=O)(=O)c1cccs1	-8	-2	19*	2	16	16
Fc1ccc(C(CNC(=S)NC2CCCCC2)N2CCOCC2)cc1 (centres undefined)	10	-3	0	-2	-13	10
CSc1ccc(CN2CCC(C)(Oc3ccc(-n4ccnc4)cc3)C2)cc1 (centres undefined)	-29	-8	5	-8	58*	-3
Cc1n(C)c2cc(Cl)ccc2[n+]1Cc1ccccc1	-6	-13	0	-6	4	-7
CCOc1ccccc1NC(=O)CSc1nncc2ccccc12	12	0	3	4	-7	6
O=C(Nc1ccc(N2CCOCC2)cc1)C1CC(=O)N(c2ccc(F)cc2)C1 (centres undefined)	5	-6	1	-13	-2	16
COc1ccc(CCN2CC(C(=O)NCCCc3ccncc3)CCC2=O)cc1 (centres undefined)	16	8	0	25*	-1	-7
CC/C(=N\NC(=O)CSc1ncccn1)c1ccc2c(c1)OCCO2	1	-12	0	26*	0	-9
Cc1ccccc1OCC(=O)Nc1ccc(N2CCN(C)CC2)c(Cl)c1	-32	-13	5	-9	45*	-8
CCOC(=O)C1CCCN(c2c(NCc3ccco3)c(=O)c2=O)C1 (centres undefined)	12	27*	0	-2	-19	22
Cc1ccc2c(c1)C1CN(C)CCC1N2S(=O)(=O)c1cc(C(F)(F)F)ccc1Cl (centres undefined)	13	4	0	6	-3	-19
COc1ccc(C2=NOC(C(=O)NCc3cccs3)C2)cc1 (centres undefined)	7	-2	1	-5	56*	17
OCC1(CCc2ccccc2)CCN(Cc2cccn2-c2cccnc2)CC1	5	-14	0	4	-4	-9
O=C(C[n+]1ccccc1)c1ccc(-c2ccccc2)cc1	-19	-8	0	-4	40*	-14
